Assay results as given in the supplement of paper PMC11732987, “Enantioselective OTUD7B fragment discovery through chemoproteomics screening and high-throughput optimisation” (Communications Chemistry, 2025).

What was measured:
Assay in all cases: log2 ratio of Biotin-Ahx-Ub-VS probe labelling (fragment/DMSO); higher = less target engagement (more negative = stronger competition), active = hit call of the paper (q ≤ 0.05, log2 ratio ≤ -1)
Details in all cases: compound concentration: 200 uM; treatment time: 3 h
USP34 = USP34 (UniProt Q70CQ2)
Chain of USP34 (Q70CQ2 whole entry, the tested form may be a part): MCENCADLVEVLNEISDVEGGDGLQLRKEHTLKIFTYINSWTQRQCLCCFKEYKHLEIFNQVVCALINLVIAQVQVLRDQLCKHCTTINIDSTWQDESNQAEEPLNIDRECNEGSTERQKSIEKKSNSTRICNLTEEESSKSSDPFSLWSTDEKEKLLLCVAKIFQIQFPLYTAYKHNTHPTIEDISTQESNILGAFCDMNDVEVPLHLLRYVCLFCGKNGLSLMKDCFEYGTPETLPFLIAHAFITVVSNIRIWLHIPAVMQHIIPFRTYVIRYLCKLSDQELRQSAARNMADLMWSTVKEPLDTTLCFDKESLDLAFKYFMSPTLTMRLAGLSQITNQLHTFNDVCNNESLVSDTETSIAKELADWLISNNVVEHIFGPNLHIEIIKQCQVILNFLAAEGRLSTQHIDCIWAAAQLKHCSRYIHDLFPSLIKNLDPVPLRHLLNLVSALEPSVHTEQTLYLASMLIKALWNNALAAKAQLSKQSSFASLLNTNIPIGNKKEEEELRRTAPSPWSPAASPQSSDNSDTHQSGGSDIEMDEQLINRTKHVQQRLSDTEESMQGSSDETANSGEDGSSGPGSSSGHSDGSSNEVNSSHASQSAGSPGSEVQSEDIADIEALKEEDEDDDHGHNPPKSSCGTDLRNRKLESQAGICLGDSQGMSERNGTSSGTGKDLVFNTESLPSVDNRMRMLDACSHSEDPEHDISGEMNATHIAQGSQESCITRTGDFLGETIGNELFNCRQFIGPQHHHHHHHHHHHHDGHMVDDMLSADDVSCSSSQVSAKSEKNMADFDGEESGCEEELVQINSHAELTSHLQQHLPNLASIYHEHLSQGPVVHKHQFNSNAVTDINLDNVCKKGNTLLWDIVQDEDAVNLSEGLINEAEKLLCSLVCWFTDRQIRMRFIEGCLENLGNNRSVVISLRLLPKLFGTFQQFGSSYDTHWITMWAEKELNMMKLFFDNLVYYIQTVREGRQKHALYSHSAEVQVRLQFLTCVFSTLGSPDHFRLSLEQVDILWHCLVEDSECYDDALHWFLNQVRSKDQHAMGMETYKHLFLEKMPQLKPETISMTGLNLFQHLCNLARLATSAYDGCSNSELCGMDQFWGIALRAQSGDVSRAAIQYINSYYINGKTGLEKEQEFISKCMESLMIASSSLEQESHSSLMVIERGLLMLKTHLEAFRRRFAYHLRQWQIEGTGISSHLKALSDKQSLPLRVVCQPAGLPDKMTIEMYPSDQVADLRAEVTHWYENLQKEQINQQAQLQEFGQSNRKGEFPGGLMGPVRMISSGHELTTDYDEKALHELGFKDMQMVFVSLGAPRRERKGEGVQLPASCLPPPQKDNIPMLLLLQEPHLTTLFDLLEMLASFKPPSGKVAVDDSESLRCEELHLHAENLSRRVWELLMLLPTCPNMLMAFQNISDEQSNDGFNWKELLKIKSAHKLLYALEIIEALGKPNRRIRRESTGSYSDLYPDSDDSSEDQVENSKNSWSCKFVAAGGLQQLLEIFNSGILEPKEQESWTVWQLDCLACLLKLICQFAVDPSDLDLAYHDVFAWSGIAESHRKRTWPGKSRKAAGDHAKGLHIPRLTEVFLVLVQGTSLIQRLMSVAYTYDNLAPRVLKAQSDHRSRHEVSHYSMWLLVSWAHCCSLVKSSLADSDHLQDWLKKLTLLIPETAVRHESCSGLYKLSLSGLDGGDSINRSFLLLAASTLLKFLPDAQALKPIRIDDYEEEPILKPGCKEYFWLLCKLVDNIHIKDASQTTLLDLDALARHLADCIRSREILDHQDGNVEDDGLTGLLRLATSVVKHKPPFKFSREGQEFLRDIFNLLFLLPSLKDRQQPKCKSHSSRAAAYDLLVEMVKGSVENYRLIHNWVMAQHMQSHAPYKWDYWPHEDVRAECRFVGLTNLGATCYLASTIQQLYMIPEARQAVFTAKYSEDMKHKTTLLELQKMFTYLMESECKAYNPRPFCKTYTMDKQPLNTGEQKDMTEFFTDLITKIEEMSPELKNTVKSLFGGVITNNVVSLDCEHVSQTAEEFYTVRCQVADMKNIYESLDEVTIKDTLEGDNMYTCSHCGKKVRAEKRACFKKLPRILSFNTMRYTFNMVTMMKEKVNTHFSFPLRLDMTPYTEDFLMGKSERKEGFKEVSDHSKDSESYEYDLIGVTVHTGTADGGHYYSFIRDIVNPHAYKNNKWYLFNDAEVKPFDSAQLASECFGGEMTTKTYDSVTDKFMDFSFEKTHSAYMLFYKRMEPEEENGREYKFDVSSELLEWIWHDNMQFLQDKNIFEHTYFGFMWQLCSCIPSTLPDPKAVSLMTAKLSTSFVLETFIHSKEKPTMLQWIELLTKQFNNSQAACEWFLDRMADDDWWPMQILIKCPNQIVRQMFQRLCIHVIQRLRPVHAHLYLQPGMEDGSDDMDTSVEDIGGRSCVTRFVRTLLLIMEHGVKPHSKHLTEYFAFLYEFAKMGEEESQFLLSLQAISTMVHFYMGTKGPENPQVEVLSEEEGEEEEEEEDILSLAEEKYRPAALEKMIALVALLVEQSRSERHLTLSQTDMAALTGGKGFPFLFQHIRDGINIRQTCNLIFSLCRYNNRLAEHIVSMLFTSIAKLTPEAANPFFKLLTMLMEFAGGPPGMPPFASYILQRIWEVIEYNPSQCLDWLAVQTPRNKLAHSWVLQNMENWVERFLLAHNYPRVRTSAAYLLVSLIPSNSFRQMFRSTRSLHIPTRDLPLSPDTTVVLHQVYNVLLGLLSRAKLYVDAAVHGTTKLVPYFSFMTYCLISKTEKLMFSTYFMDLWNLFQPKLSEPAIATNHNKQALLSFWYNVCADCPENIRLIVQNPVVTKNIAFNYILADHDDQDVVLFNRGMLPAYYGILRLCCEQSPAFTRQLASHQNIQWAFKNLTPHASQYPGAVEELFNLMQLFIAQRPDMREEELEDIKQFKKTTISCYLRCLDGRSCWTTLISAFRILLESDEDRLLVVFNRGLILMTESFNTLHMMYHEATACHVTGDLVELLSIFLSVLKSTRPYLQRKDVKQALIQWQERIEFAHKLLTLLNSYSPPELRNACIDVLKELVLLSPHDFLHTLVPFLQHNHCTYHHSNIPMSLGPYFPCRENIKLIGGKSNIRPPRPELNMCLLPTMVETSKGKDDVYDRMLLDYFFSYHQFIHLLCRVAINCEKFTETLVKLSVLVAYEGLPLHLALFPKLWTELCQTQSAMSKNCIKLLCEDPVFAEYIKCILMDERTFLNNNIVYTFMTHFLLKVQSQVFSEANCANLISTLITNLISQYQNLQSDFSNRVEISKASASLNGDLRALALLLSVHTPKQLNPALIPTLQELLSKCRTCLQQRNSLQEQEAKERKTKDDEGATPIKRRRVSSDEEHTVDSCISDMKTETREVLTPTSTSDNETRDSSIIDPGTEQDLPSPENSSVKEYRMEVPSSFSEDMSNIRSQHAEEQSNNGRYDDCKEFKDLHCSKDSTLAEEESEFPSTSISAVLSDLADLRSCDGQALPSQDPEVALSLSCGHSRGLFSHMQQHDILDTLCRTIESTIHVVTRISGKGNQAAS
In short: (§1)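 Labelled DUBs from HEK293T lysate were NeutrAvidin-enriched, digested with LysC and trypsin, and run by diaPASEF LC-MS/MS. Before that, each 495 µg sample in Tris/CHAPS/IGEPAL buffer with protease inhibitors was treated in triplicate with fragment at 200 µM or vehicle for 3 h, then with Biotin-Ahx-Ub-VS at 0.5 µM final for 1 h. Values are average log2 ratios of fragment over vehicle by unpaired t-test, based on global-median-normalised Spectronaut label-free quantities from proteins with ≥2 unique peptides.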

USP36 = target: T1, USP36 (UniProt Q9P275)
T1 sequence (whole entry): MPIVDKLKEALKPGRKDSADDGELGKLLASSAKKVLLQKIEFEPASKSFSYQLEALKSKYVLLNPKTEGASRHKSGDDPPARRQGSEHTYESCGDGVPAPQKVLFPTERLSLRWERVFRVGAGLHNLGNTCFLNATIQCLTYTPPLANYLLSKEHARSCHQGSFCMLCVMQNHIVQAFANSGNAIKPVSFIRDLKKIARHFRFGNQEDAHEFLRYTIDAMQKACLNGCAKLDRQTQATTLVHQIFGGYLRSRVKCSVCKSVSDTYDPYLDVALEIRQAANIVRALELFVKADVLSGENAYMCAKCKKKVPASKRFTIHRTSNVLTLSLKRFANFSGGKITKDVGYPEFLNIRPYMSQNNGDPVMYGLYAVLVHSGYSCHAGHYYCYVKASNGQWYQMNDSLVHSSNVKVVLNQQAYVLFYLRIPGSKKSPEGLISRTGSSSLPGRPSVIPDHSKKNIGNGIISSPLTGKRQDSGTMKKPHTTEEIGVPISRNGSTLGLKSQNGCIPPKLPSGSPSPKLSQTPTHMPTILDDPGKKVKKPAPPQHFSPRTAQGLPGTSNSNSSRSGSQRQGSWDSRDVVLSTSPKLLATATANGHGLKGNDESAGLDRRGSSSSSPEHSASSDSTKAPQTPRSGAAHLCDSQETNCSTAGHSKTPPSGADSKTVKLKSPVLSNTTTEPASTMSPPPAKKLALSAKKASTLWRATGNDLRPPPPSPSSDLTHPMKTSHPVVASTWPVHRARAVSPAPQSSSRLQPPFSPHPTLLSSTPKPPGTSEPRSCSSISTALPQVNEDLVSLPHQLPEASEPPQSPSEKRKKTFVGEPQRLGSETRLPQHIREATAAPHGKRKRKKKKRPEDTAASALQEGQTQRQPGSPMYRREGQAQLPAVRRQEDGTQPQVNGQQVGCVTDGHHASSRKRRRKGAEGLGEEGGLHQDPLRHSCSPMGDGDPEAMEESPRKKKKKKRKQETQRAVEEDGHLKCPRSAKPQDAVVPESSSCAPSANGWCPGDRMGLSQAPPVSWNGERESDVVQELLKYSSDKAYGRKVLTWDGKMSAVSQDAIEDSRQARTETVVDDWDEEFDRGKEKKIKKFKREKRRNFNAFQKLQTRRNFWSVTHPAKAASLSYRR
In short: as §1

USP38 = target: T2, USP38 (UniProt Q8NB14)
T2 sequence (whole entry): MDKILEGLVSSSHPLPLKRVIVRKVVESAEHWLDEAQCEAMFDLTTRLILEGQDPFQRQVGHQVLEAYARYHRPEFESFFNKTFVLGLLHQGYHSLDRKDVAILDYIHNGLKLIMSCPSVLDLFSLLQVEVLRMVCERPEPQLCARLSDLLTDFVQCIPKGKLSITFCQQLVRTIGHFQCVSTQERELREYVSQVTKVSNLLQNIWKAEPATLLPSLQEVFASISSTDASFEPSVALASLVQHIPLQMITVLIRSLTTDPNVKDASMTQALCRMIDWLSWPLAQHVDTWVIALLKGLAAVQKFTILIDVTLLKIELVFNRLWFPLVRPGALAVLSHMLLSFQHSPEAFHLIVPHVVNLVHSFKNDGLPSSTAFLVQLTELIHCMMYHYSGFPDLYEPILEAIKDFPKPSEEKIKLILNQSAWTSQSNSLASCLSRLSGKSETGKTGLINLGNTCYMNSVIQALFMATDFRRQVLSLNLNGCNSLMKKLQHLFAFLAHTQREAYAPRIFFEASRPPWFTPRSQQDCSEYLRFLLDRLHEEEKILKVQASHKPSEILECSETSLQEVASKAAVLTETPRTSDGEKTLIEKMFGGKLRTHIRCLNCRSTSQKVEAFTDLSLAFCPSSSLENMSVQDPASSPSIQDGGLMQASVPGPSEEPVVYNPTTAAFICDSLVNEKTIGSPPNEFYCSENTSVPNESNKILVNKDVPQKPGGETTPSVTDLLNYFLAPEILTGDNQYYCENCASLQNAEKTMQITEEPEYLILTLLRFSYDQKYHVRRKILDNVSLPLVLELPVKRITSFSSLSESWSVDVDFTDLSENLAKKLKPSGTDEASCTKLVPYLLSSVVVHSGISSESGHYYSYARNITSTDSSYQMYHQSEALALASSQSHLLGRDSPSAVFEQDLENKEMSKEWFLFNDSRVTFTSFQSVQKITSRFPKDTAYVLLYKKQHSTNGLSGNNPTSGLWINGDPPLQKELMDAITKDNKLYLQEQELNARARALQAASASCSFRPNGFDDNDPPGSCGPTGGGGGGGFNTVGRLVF
In short: as §1

USP39 = target: T3, USP39 (UniProt Q53GS9)
T3 sequence (whole entry): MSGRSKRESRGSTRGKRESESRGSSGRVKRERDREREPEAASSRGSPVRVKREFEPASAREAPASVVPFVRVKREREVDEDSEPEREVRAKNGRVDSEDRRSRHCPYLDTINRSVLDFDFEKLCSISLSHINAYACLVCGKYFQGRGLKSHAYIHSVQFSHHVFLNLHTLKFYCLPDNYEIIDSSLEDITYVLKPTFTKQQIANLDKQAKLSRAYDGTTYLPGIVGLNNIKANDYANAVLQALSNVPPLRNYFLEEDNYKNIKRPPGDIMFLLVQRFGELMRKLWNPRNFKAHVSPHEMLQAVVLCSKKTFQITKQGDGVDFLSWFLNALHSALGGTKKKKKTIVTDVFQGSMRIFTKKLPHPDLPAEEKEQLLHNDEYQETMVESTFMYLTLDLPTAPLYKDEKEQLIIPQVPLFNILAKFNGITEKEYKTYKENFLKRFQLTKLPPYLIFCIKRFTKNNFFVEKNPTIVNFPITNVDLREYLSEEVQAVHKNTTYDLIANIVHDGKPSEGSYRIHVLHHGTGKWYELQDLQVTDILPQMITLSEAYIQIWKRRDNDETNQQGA
In short: as §1

USP4 = target: T4, USP4 (UniProt Q13107)
T4 sequence (whole entry): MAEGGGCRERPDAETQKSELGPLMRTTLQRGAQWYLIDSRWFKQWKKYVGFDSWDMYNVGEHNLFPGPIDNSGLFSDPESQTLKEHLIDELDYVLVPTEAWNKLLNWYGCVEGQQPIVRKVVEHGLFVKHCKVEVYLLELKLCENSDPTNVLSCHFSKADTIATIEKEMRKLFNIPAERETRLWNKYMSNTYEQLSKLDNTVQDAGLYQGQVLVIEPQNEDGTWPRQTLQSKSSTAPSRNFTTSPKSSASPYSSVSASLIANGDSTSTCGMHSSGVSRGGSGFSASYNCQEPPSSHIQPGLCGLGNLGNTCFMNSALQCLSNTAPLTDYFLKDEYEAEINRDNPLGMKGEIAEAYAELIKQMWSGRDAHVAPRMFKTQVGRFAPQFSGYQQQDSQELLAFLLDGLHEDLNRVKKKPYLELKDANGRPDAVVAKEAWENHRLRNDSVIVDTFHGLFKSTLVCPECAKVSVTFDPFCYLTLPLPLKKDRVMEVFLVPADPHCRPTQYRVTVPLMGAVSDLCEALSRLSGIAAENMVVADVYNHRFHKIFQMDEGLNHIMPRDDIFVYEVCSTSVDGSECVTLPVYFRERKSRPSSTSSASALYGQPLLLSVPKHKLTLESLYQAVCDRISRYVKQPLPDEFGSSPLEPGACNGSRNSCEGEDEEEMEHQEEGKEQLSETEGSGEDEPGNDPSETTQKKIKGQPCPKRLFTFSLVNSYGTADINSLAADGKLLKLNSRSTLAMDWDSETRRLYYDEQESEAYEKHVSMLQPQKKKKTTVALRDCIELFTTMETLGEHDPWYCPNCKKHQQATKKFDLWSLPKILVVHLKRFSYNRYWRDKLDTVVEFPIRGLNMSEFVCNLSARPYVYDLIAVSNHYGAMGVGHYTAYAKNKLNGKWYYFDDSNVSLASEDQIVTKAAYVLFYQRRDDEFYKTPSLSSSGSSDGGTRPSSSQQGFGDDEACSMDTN
In short: as §1

Measured: log2 ratio of Biotin-Ahx-Ub-VS probe labelling

Cl.Cn1ncc2c1CC(NC(=O)CCl)CC2 (stereo not given)
inactive: USP34 0.0665 | USP36 -0.0622 | USP38 0.034 | USP39 -0.0219 | USP4 0.0879
